In all, about 350,000 compounds went through this assay and about 31,000 (8.9%) were called active. Inconclusive results (about 15%) are left out. The entries come from a sample that favours actives as a whole. Entries that show only a call come without a potency. Values without a mark were called inactive. The call rests on the fitted dose curve; in most records, active means well fitted inhibition curve with a large enough effect; inconclusive means small, poorly fitted or top-dose-only effect; inactive means no such curve, though single readings can be large or run the other way.
Potency means the concentration at half of the fitted maximal effect.

Histone-lysine N-methyltransferase EHMT2 (Homo sapiens), sequence (Q96KQ7 913-1193 limits assumed): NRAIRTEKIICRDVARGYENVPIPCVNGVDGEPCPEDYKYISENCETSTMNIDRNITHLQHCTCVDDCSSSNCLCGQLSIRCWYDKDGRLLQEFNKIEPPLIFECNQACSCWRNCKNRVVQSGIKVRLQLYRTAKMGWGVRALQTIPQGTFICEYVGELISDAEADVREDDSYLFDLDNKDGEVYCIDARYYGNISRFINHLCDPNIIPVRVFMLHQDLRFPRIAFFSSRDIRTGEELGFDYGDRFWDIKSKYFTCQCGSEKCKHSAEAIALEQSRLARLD

In this assay the target is Histone-lysine N-methyltransferase EHMT2 (Homo sapiens) (UniProt Q96KQ7). The experiment in a line: qHTS Assay for Inhibitors of Histone Lysine Methyltransferase G9a. Further: nearly all actives have a fitted effect of over 75% in size. The following applies: G9a H3K9 monomethylation, AlphaScreen, 2 h; series mostly up to 59 µM. In outline:
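G9a (20 nM) was preincubated 15 min with compound, then reacted 2 h at room temperature with 500 nM biotin-H3K9 peptide and 20 µM SAM. Monomethyl-H3K9 detected by AlphaScreen using anti-H3K9me1 antibody.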
Turning to `COc1ccccc1/C=N/N1CCN(Cc2ccccc2Cl)CC1`, the activity, negative = inhibition is 7.68% [at 0.501 µM].
On to `Cc1ccccc1CNC(=O)Cn1c(C)c2cnn(-c3ccccc3)c(=O)c2c1C`, for which the Potency result was “inactive”.
Same read-out and setting: in the case of `CCCCc1ccc(NS(=O)(=O)c2cccc(C(=O)N3CCCN(C)CC3)c2)cc1` it was “inactive”; in that of `COc1ccccc1CNC(=O)CSc1nc(=O)n(Cc2ccncc2)c2c1CCC2`, “inactive”.
Same read-out and setting: under `Nc1ccc(-c2nnc(-c3ccccc3)o2)cc1` stands “inactive”; under `COc1ccc(S(=O)(=O)N2CCCCC2)cc1C(=O)NC1CCS(=O)(=O)C1` (stereo not given), “inactive”; under `CCCCCOC(=O)c1ccc(N2C(=O)C3C4C=CC(C4)C3C2=O)cc1` (stereo not given), “inactive”.
Same read-out and setting: under `O=C(CN1C(=O)COc2ccc(Cl)cc21)N1CCOCC1` stands “inactive”.
On to `O=C(NCCC1=CCCCC1)c1ccc(-n2cncn2)cc1`, for which the activity, negative = inhibition is 3.99% [at 12.7 µM].
With `Cc1ccc(NC(=O)Cc2ccc(NC(=O)N3CCCCc4ccccc43)cc2)cc1`, the Potency result was “inactive”.
On to `CC(C)c1nc(CNC(=O)CC2C(=O)NCCN2Cc2ccoc2)cs1` (stereo not given), for which the Potency result is “inactive”.
On the same count and under the same terms, in the case of `O=C(CCCCCn1c(=S)[nH]c2ccsc2c1=O)NC1CCCCC1` it was 10 µM (active).
Turning to `C/C(=N\NC(=O)NC1CCCCC1)c1ccc(OC(F)F)cc1OC(F)F`, the Potency entry was “inactive”.
Consider `CC(C)CC(NS(=O)(=O)c1ccc2c(c1)oc(=O)n2C)C(=O)NCc1ccccc1Cl` (stereo not given), for which the Potency entry is “inactive”.
Take `COc1cccc(-n2nc(C(=O)N3CCN(Cc4ccccc4)CC3)c3ccccc3c2=O)c1`: the Potency result was “inactive”.
Regarding `COc1ccccc1C(CNC(=O)c1cccc(NS(=O)(=O)c2ccc(Br)cc2)c1)N(C)C` (stereo not given), the Potency entry was “inactive”.
`COC(=O)c1ccc(NC(=O)CCc2c(C)nn(-c3ccc(N4CCCC4)nn3)c2C)cc1`: the Potency result was “inactive”.
Consider `Cc1nnc(Sc2nc3c(c(=O)[nH]c(=O)n3C)n2Cc2ccccc2)s1`, for which the activity, negative = inhibition is 17.7% [at 12.7 µM].
Consider `CC[C@@]12C(=O)N(c3ccccc3)C(=O)N1[C@H](c1ccc(Br)cc1)[C@@H]1C(=O)N(C(C)(C)C)C(=O)[C@@H]12`, for which the activity, negative = inhibition was 53.8% [at 2.33 µM].
Consider `CCOC(=O)[C@H]1[C@H]2COc3ccc(OC)cc3[C@@H]2N2C(=O)c3ccc(F)cc3NC(=O)[C@@]12C`, for which the activity, negative = inhibition was 22.3% [at 2.33 µM].
For `N#CCCN(C(=O)COC(=O)C1CCN(c2ccc(C(F)(F)F)cn2)CC1)c1ccc(F)cc1`, the Potency result was “inactive”.
Same read-out and setting: in the case of `COc1cc(OC)cc(C(=O)Nc2c(C(=O)Nc3ccc(F)cc3)oc3ccccc23)c1` it was “inactive”; in that of `CN(C)CCCN(C(=O)c1ccc(S(=O)(=O)N2CCCCCC2)cc1)c1nc2cc3c(cc2s1)OCCO3`, 44.7 µM (active).
On to `CN1CCN(c2nc(Nc3ccc(O)cc3)nc3ccccc23)CC1`, for which the Potency is 25.1 µM (active).
Same read-out and setting: in the case of `Cc1ccc(/C=N/NC(=O)Cn2ccc(C(F)(F)F)n2)o1` it was “inactive”; in that of `Cc1ccc2[nH]c(=O)c(CN(CCCN(C)C)C(=O)Nc3cccc(Cl)c3)cc2c1`, “inactive”; in that of `O=C(Nc1ccc(Cl)c(Cl)c1)c1ccccc1NC(=O)C1CC=CCC1C(=O)O` (stereo not given), “inactive”.
The same measure, in the same setting: in the case of `COc1ccc(C)cc1NC(=O)CNCc1cccs1` it was “inactive”.
In the case of `CC(C)Oc1ccc(Cc2n[nH]c(=S)n2Cc2ccccc2)cc1Cl`, the Potency was 8.91 µM (active).
In the case of `CSc1ccccc1OCc1cc(C(=O)N(C)CCc2c(C)n[nH]c2C)no1`, the activity, negative = inhibition is 43.1% [at 0.0925 µM].
As to `COc1ccc(NC(=O)CN(C)C(=O)c2ccc(COc3ccccc3)o2)cc1`, the Potency entry is “inactive”.
With `CCN(CC)C(=O)C(=O)c1cn(CC(=O)NCc2ccc3c(c2)OCO3)c2ccccc12`, the activity, negative = inhibition is 27.8% [at 12.7 µM].
Consider `Cc1ccc(-c2nn(-c3ccccc3)cc2C(=O)NC2CCC(O)CC2)cc1` (stereo not given), for which the activity, negative = inhibition is 9.53% [at 2.33 µM].
With `CCc1cccc(NC(=O)c2cnc(N3CCOCC3)c3ccccc23)c1`, the Potency result is “inactive”.
With `O=C(C1CC1)N1CCc2cc(Br)cc(S(=O)(=O)N3CCN(c4ccccc4F)CC3)c21`, the Potency entry was “inactive”.
Same read-out and setting: under `Cc1ccc2c(c1)-c1c(cnn1CC(=O)Nc1ccccc1C#N)CO2` stands “inactive”.
Consider `CCCOC(=O)CC1C(=O)NCCN1Cc1ccc(F)cc1` (stereo not given), for which the Potency entry was “inactive”.
The same measure, in the same setting: under `Cc1cnc(CN(C)C(=O)CC2C(=O)NCCN2Cc2cccc(F)c2F)[nH]1` (stereo not given) stands “inactive”.
On the same count and under the same terms, under `CN(C(=O)CC1C(=O)NCCN1Cc1ccc(F)cc1Cl)C1CCCCC1` (stereo not given) stands “inactive”.
The same measure, in the same setting: under `CC(NCc1cccs1)C(=O)Nc1cc(Cl)cc(Cl)c1` (stereo not given) stands 5.01 µM (active); under `C=CCOc1ccc(/C=N/NC(=O)C(C)Sc2ccccn2)cc1OCC` (stereo not given), “inactive”.
On to `CCOc1ccc(C(=O)Nc2cc(OC)ccc2OC)cc1`, for which the Potency entry was “inactive”.
Same read-out and setting: in the case of `COc1cc(C(=O)Nc2cc(C(F)(F)F)ccc2-n2cncn2)cc(OC)c1OC` it was “inactive”; in that of `CN(C)c1ccc(C(CNC(=O)c2ccc(F)cc2)c2c[nH]c3ccccc23)cc1` (stereo not given), 10 µM (active).
Turning to `CC(C(=O)N(C)CC(=O)Nc1ccccc1C(F)(F)F)N1C(=O)c2ccccc2C1=O` (stereo not given), the activity, negative = inhibition was 8.77% [at 12.7 µM].
With `Cc1ccn2cc(-c3nonc3C)cc2c1`, the Potency was 10 µM (active).
As for `CC(Sc1ncnc2c1cnn2-c1ccccc1)C(=O)Nc1ccc(N2CCOCC2)cc1` (stereo not given), the activity, negative = inhibition was 9% [at 0.501 µM].
As for `CN(CCc1ccccn1)C(=O)c1ccc(OC2CCN(CCc3ccccc3)CC2)cc1`, the Potency result was “inactive”.
Turning to `CCN1C(=O)[C@@H]2[C@@H](c3ccc(-c4cccc(Cl)c4)cc3)N3CCC[C@@]3(C(=O)OC)[C@@H]2C1=O`, the activity, negative = inhibition is 4.52% [at 2.33 µM].
With `CC(=O)N1CCN(C(=O)c2cc(-c3ccc(Cl)s3)nc3ccccc23)CC1`, the Potency result is “inactive”.
Still for that read-out and setting: under `CCN1CCN(c2cc(C)c3cc(NC(=O)c4cc(Cl)ccc4OC)ccc3n2)CC1` stands “inactive”; under `CCOC(=O)c1cc(-c2ccccc2)n(CCC(=O)Nc2ccccc2CC)c1C`, “inactive”; under `Cc1ccc(-c2csc(NC(=O)Cn3[nH]c(=O)c4ccccc4c3=O)n2)cc1`, “inactive”.
In the case of `COc1ccc(C)cc1NC(=O)CSc1nnc2ccc(-c3ccccn3)nn12`, the activity, negative = inhibition was 2.04% [at 0.501 µM].
As to `C[C@H]1[C@H]2c3nc4ccccc4n3C[C@H]1ON2C1CCCCC1`, the Potency result was “inactive”.
Still for that read-out and setting: under `CCOC(=O)N1CCN(C(=O)Cc2ccc(-n3c(=S)[nH]c4ccccc4c3=O)cc2)CC1` stands 44.7 µM (active); under `CCS(=O)(=O)Nc1ccc(C2=NN(C(C)=O)C(c3cccs3)C2)cc1` (stereo not given), “inactive”; under `CS(=O)(=O)Nc1ccc(C2=NN(S(C)(=O)=O)C(c3cccs3)C2)cc1` (stereo not given), “inactive”.
On the same count and under the same terms, in the case of `CCCCN(CCCC)CCCNC(=O)CN1C(=O)COc2ccc(S(=O)(=O)N3CCC(C)CC3)cc21` it was “inactive”.
For `CCNC(=S)Nc1ccc(OC(F)(F)F)cc1`, the Potency entry is “inactive”.
As for `CC(C)NC(=S)N1CCN(C(c2ccccc2)c2ccccc2)CC1`, the Potency result is “inactive”.
On the same count and under the same terms, in the case of `O=C(NCCCn1ccnc1)c1ccccc1F` it was “inactive”; in that of `O=C(COC(=O)c1ccc(F)cc1F)Nc1ncccn1`, 35.5 µM (active).
Regarding `COc1ccccc1NC(=O)CCC(=O)OC(C)C(=O)c1ccccc1` (stereo not given), the Potency result is “inactive”.
On the same count and under the same terms, in the case of `COc1ccc(C(=O)Oc2cc(/C=N/NS(=O)(=O)c3ccc(C)cc3)ccc2OC)cc1` it was “inactive”.
For the molecule `CCOC(=O)C1(CCOc2ccccc2)CCN(Cc2ccc(C#CCCO)cc2)CC1`, the Potency entry is “inactive”.
On the same count and under the same terms, under `COc1cccc(NC(=O)CN(C)C(=O)Cc2ccc(Cl)cc2Cl)c1` stands “inactive”.
On the same count and under the same terms, under `CCOC(=O)CSc1nnc(NC(=O)C2CC(=O)N(c3ccc(F)cc3)C2)s1` (stereo not given) stands 63.1 µM (active); under `COc1ccc(C(=O)Nc2ccccc2C(=O)NCc2ccco2)cc1`, “inactive”.
On to `C[C@H](C(=O)CC(=O)OC(C)(C)C)[C@H](O)c1ccc(C(F)(F)F)cc1`, for which the Potency is 79.4 µM (active).
Consider `COc1ccccc1C(=O)NC(CCSC)C(=O)NNC(=O)c1ccccc1C` (stereo not given), for which the activity, negative = inhibition is 25.8% [at 0.501 µM].
On to `CCOC(=O)c1c(NC(=O)c2ccc(S(=O)(=O)N(CC)CC)cc2)sc2c1CCCCC2`, for which the Potency entry was “inactive”.
Consider `CCC(=O)Nc1nc(C)c(C(=O)Nc2cccc(Cl)c2)s1`, for which the Potency entry is “inactive”.
As for `COc1cc(OC)cc(C(=O)Nc2cc3nn(-c4ccccc4)nc3cc2Cl)c1`, the Potency entry is “inactive”.
On the same count and under the same terms, in the case of `Cc1ccc(C)c(N2CCN(C(=O)Cn3nc(C)c4sc5ccccc5c4c3=O)CC2)c1` it was 12.6 µM (active); in that of `CC(=O)NC(=S)Nc1ccc(NC(=O)c2cccnc2)cc1`, “inactive”; in that of `COc1cccc(C2/C(=C(/O)c3ccncc3)C(=O)C(=O)N2CCCN(C)C)c1` (stereo not given), “inactive”.
Still for that read-out and setting: in the case of `O=C(C1CCC(=O)N(C2CC2)C1)N1CCN(c2ccc(Cl)cc2)CC1` (stereo not given) it was “inactive”; in that of `CCOC(=O)c1ccc(NC(=O)c2ccc(NC(=O)C3CCCO3)cc2)cc1` (stereo not given), “inactive”.
Turning to `Cc1cccc(NC(=O)Cc2ccc(Br)cc2)n1`, the activity, negative = inhibition is 12.1% [at 0.501 µM].
For `O=C(O)c1cc2c(cc1NC(=O)c1c(F)cccc1Cl)OCCCO2`, the Potency result was “inactive”.
On the same count and under the same terms, under `O=C(NCCN1CCOCC1)c1ccc2c(c1)ncn2C1CCCC1` stands “inactive”.
Same read-out and setting: under `O=C(N/N=C/c1cccc([N+](=O)[O-])c1)c1ccncc1` stands “inactive”; under `CC(C)(C)NC(=O)COc1ccc(CNc2ccc3[nH]c(=O)[nH]c3c2)cc1`, 31.6 µM (active).
Turning to `Fc1ccccc1/C=C1\CCCC2=C1Nc1ncnn1C2c1ccccc1F` (stereo not given), the Potency was 35.5 µM (active).
Turning to `Cc1cccc(N2CCN(S(=O)(=O)c3ccc4[nH]c5c(c4c3)CCCCC5)CC2)c1C`, the Potency result was “inactive”.
As for `COc1ccc(NC(=O)C(=O)NCC(c2ccco2)N2CCc3ccccc3C2)cc1` (stereo not given), the activity, negative = inhibition is 24.1% [at 2.33 µM].
As for `COc1ccc(-n2nnnc2CNC(=O)c2ccc3ccccc3c2)cc1`, the Potency result was “inactive”.
On the same count and under the same terms, under `COc1ccc([N+](=O)[O-])cc1C1NN=C(c2cccc3ccccc23)S1` (stereo not given) stands 28.2 µM (active).
Consider `COc1ccc(-c2nnc(SCc3cccnc3)o2)cc1`, for which the Potency result was “inactive”.
Consider `CCN(C(=O)CSc1nc(N)cc(=O)[nH]1)C1CCS(=O)(=O)C1` (stereo not given), for which the activity, negative = inhibition is 6.8% [at 12.7 µM].
As for `CC(=N\NC(=O)c1cc(Br)ccc1O)/C(=N/O)C(=O)Nc1ccccc1`, the Potency result is “inactive”.
On to `COc1ccc2c(CC(=O)Nc3nnc(C4CC4)s3)coc2c1`, for which the Potency result is “inactive”.
On the same count and under the same terms, under `Cc1cc(C)c2sc(NC(=O)c3ccc(S(=O)(=O)N4CCCC4)cc3)nc2c1` stands “inactive”.
The same measure, in the same setting: in the case of `CC(=O)c1ccc(NC(=O)CSc2nc(-c3ccccc3F)nc3c2c(=O)n(C)c(=O)n3C)cc1` it was “inactive”.

The values are drawn from PubChem BioAssay AID504332 (National Center for Advancing Translational Sciences (NCATS), 2011).
